Data on 39 compounds can be found in PubChem BioAssay AID771 (SRMLSC, 2007).

The nature of this assay: HT29 colon tumor cell growth inhibition, primary screen, imaging, high content imaging, 48 h, CellTiter-Glo (AID 771).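 As to condensed nuclei: condensed means Hoechst nuclear area under control median minus 1.5 SD.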 As to conditions: HCS imaging cell count, at 10 µM, stronger effect = higher value; for condensed nuclei: measured here: percent cells with condensed nuclei. For orientation: In ATP-based viability assays light output follows the ATP content of the culture.
Where [1] appears, read: measured here: ATP CellTiter-Glo viability inhibition.

In all, about 3,300 compounds went through this assay and about 55 (2%) were called active.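 The calls were made as follows: active = growth inhibition above 90%, meaning viable cell count by imaging cut by more than 90% versus vehicle controls; inactive = growth inhibition below 90%.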 This excerpt belongs to a sample that is enriched for actives.

Turning to `CN1CCN(CCCN2c3ccccc3Sc3ccc(C(F)(F)F)cc32)CC1`, the growth inhibition was 99.7% (active) and the condensed nuclei amounted to 45.5%.

`C[C@]12CC[C@@H]3c4ccc(O)cc4CC[C@H]3[C@@H]1CC[C@@H]2OC(=O)CCC(=O)O`: the growth inhibition was -33.9% (inactive) and the condensed nuclei came out at 0.84%.

For `CC(NCCc1ccc(O)cc1)C(O)c1ccc(O)cc1` (stereo unspecified), the growth inhibition is -16.3% (inactive) and the condensed nuclei is 2.5%.

Consider `CCN1CCc2c(C#N)c(NCc3ccccc3)nc(NCCO)c2C1`, for which the growth inhibition is -5.72% (inactive) and the condensed nuclei stood at 1.53%. Besides, the growth inhibition under setting [1] came to 1.65%.

With `Cc1ccc(-c2nn(C)c(=O)c3ccccc23)cc1CNC(=O)CSc1nc2ccccc2o1`, the growth inhibition is -7.38% (inactive) and the condensed nuclei came to 1%. Moreover, under setting [1], the growth inhibition turned out to be -4.16%.

For `CC1(C)Cc2c(C#N)c(SCC(=O)c3ccccc3)nc(N3CCOCC3)c2CS1`, the growth inhibition is 83.5% (inactive) and the condensed nuclei is 17.6%. Further, under setting [1], the growth inhibition was 76.7%.

For the compound `CSc1nc2sc3c(c2c(=O)[nH]1)CCC(C)C3` (stereo unspecified), the growth inhibition was 25.4% (inactive) and the condensed nuclei was 2.48%. In addition, under setting [1], the growth inhibition came to 10.4%.

Consider `CC1(C)Cc2nc(N)c(C(=O)NCCO)cc2CO1`, for which the growth inhibition was -4.53% (inactive) and the condensed nuclei was found to be 3.27%. Besides, under setting [1], the growth inhibition is -20.8%.

For `CCN1CCc2c(C#N)c(N3CCOCC3)nc(NCc3ccccc3)c2C1`, the growth inhibition is 21.2% (inactive) and the condensed nuclei was determined as 2.32%. Also, the growth inhibition under setting [1] was 14.1%.

In the case of `Clc1ccc2[nH]c3c(NCCCN4CCOCC4)ncnc3c2c1`, the growth inhibition was 97.5% (active) and the condensed nuclei stood at 33%. In addition, under setting [1], the growth inhibition worked out at 90%.

Take `CNCCCC12CCC(c3ccccc31)c1ccccc12`: the growth inhibition is 95% (active) and the condensed nuclei was 18.3%.

Regarding `COc1ccc(C(=O)CSC2=C(C#N)C3(CCCCC3)C(C#N)=C(N)N2)cc1`, the growth inhibition is 27% (inactive) and the condensed nuclei came to 7.53%. Further, the growth inhibition under setting [1] amounted to 4.09%.

For the compound `Clc1ccc(-n2ncc3c(NCc4ccccn4)ncnc32)cc1`, the growth inhibition is 38.1% (inactive) and the condensed nuclei is 3.3%. The growth inhibition under setting [1] is 0.14%.

As for `C=CCN(C(=O)CCC(=O)O)C1CC(=O)N(c2ccc(OC)cc2)C1=O` (stereo unspecified), the growth inhibition was -35.5% (inactive) and the condensed nuclei amounted to 1.95%. Under setting [1], the growth inhibition came out at -24.9%.

As to `CCCc1nc(N2CCOCC2)c(C#N)c2c1CCCC2`, the growth inhibition was 24% (inactive) and the condensed nuclei stood at 0.7%. Also, the growth inhibition under setting [1] was found to be 6.89%.

On to `C=CCNc1nc(NCc2ccccc2)c(C#N)c2c1CN(C)CC2`, for which the growth inhibition was 95.6% (active) and the condensed nuclei stood at 12.5%. In addition, the growth inhibition under setting [1] amounted to 82.7%.

In the case of `CC1CN(C2CCN(C(=O)COc3ccccc3)CC2)CC(C)O1` (stereo unspecified), the growth inhibition was -1.5% (inactive) and the condensed nuclei was determined as 2.3%. Also, the growth inhibition under setting [1] amounted to -3.33%.

For the compound `N#CC1=C(N)NC(SCc2ccc(Cl)cc2)=C(C#N)C12CCCCC2`, the growth inhibition is 79.6% (inactive) and the condensed nuclei was 17.1%. The growth inhibition under setting [1] was 70.5%.

With `COCCOC(=O)C1=C(C)NC(SCC(=O)NC(C)(C)C)=C(C#N)C1c1ccco1` (stereo unspecified), the growth inhibition was 34.7% (inactive) and the condensed nuclei came to 3.96%. Also, under setting [1], the growth inhibition came out at -24.4%.

In the case of `C=CCn1c(-c2ccccc2)n[nH]c1=S`, the growth inhibition was -21.6% (inactive) and the condensed nuclei was determined as 2.91%. The growth inhibition under setting [1] is -24.2%.

On to `Cc1ccc(C(=O)CSC2=C(C#N)C(c3ccco3)C3=C(CCCC3=O)N2)cc1` (stereo unspecified), for which the growth inhibition was 86% (inactive) and the condensed nuclei turned out to be 6.33%. Further, the growth inhibition under setting [1] is 77.7%.

As to `c1cncc(-c2nnc3sc(-c4ccco4)nn23)c1`, the growth inhibition was 28% (inactive) and the condensed nuclei was 21.4%. Also, under setting [1], the growth inhibition was 26.6%.

Consider `COC(=O)c1ccccc1OCc1cccc(C)n1`, for which the growth inhibition is 39.5% (inactive) and the condensed nuclei was 0.9%. Further, the growth inhibition under setting [1] was 2.81%.

Regarding `CSc1ccc2c(c1)N(CCC1CCCCN1C)c1ccccc1S2` (stereo unspecified), the growth inhibition was 8.58% (inactive) and the condensed nuclei amounted to 2.87%.

As for `COc1cccc(NC(=O)CSC2=C(C#N)C(c3ccco3)C3=C(CCCC3=O)N2)c1` (stereo unspecified), the growth inhibition was 61% (inactive) and the condensed nuclei was 1.16%. Besides, the growth inhibition under setting [1] was 34.8%.

Take `COc1cccc2c(=O)c(SC(F)(F)C(F)C(F)(F)F)c(C)[nH]c12` (stereo unspecified): the growth inhibition was 91.7% (active) and the condensed nuclei worked out at 11.3%. In addition, under setting [1], the growth inhibition worked out at 63.5%.

For `Cc1cccc(-n2ncc3c(NCCN4CCOCC4)ncnc32)c1`, the growth inhibition was 15.5% (inactive) and the condensed nuclei was determined as 3.92%. Also, under setting [1], the growth inhibition was determined as 9.31%.

Regarding `CN(C)CCCN1c2ccccc2CCc2ccc(Cl)cc21`, the growth inhibition was 89.6% (inactive) and the condensed nuclei was 39.3%.

In the case of `Cn1c(=O)c2c3c(sc2n2c(SCC(=O)c4ccc(Cl)cc4)nnc12)COC(C)(C)C3`, the growth inhibition was -42.1% (inactive) and the condensed nuclei stood at 0.75%. For the same compound, under setting [1], the growth inhibition turned out to be -20.9%.

As for `CN(C)CCCN1c2ccccc2Sc2ccc(Cl)cc21`, the growth inhibition was 92.7% (active) and the condensed nuclei is 22.1%.

In the case of `CCCCOc1cccc(-c2nnc(N)s2)c1`, the growth inhibition was 2.4% (inactive) and the condensed nuclei was 3.96%. Also, the growth inhibition under setting [1] was -0.17%.

Turning to `O=C(O)/C=C/c1ccc(O)c(O)c1`, the growth inhibition was -1.98% (inactive) and the condensed nuclei amounted to 2.21%.

On to `C[C@]12CC[C@@H]3c4ccc(O[C@@H]5O[C@H](C(=O)O)[C@@H](O)[C@H](O)[C@H]5O)cc4CC[C@H]3[C@@H]1C[C@@H](O)[C@@H]2O`, for which the growth inhibition is -7.06% (inactive) and the condensed nuclei was determined as 1.8%.

Take `COC(=O)c1cccc(Nc2cc(C)nc(-c3ccccc3O)n2)c1`: the growth inhibition was 91.6% (active) and the condensed nuclei came out at 8.33%. Besides, the growth inhibition under setting [1] came to 77.4%.

For `C[C@]12CC[C@@H]3c4ccc(OC(=O)c5ccccc5)cc4CC[C@H]3[C@@H]1CC[C@@H]2O`, the growth inhibition was 90.5% (active) and the condensed nuclei amounted to 22.1%.

Consider `CCOc1cc2nc(-c3ccc(OC)c(OC)c3)nc(N3CCOCC3)c2cc1OC`, for which the growth inhibition was 97.2% (active) and the condensed nuclei is 39.3%. Moreover, under setting [1], the growth inhibition was 90%.

Consider `Cc1ccc2[nH]c3c(N4CCN(Cc5ccccc5)CC4)ncnc3c2c1`, for which the growth inhibition was 16% (inactive) and the condensed nuclei came out at 2.02%. The growth inhibition under setting [1] is -1.83%.

As to `OC(CCN1CCCCC1)(c1ccccc1)C1CCCCC1` (stereo unspecified), the growth inhibition is 6.78% (inactive) and the condensed nuclei is 4.4%.

With `CCOC(=O)CSc1nc(N(C)C)nc(N(C)C#N)n1`, the growth inhibition was 27.7% (inactive) and the condensed nuclei stood at 1.4%. The growth inhibition under setting [1] is -19.8%.
